# Legend:
# Assay in all cases: pooled miR-30 sensor sort-seq; sequence = guide strand
# Settings in all cases: shRNA
# [1] = target: SLCO4C1
# [2] = target: SMYD3
# [3] = target: SNX29
# [4] = target: SPOCK1
# [5] = target: SPSB2
# [6] = target: SPRR2B
# [7] = target: SPOPL
# [8] = target: SQRDL
# Note: reference of the scale not given here.
sequence,measurement,setting,value
TTATTTAAAAAGTATCACCTTA,sensor-assay potency score (higher = more potent),[1],0.0246
TAATATTCAAGTATGCTGCTTC,sensor-assay potency score (higher = more potent),[1],0.868
TAGGCCAACACCAACTTCCTGC,sensor-assay potency score (higher = more potent),[2],0.026
TTGAGCACCTCGTTCTCTCTGG,sensor-assay potency score (higher = more potent),[3],-0.561
TTGTCTAGGAAATTGCCGTGGT,sensor-assay potency score (higher = more potent),[4],0.282
TTCTCTGAACAGTCTTTGGGGT,sensor-assay potency score (higher = more potent),[5],-0.466
TTGCTCTGATGGTACAGCTTCC,sensor-assay potency score (higher = more potent),[5],-0.719
ATACTTTGGCTGGCAGGGTGGG,sensor-assay potency score (higher = more potent),[6],-1.37
TTTTGCTCGAACTTCACTTTTG,sensor-assay potency score (higher = more potent),[7],-1.29
TAGCAGACTGTCATAGCCTTGA,sensor-assay potency score (higher = more potent),[5],-0.29
TGTCGAAGTACACTGCACCTAT,sensor-assay potency score (higher = more potent),[7],-0.0442
TGTAACACCAGCTTTCTGCTAT,sensor-assay potency score (higher = more potent),[7],0.257
TTGACCTCGATGTTCTCTGAAC,sensor-assay potency score (higher = more potent),[5],-1.03
TTTGGGGTTCCAACCGTGGCGC,sensor-assay potency score (higher = more potent),[5],-1.17
TTTGTCATCATCCTCATCCTCA,sensor-assay potency score (higher = more potent),[4],0.0865
TTGAATAGCCCCTCTTACCCCG,sensor-assay potency score (higher = more potent),[5],-0.468
TTTGCTATCAGGGAACATCATG,sensor-assay potency score (higher = more potent),[6],-1.04
TTCTTCGCACATGACCTTCAGC,sensor-assay potency score (higher = more potent),[7],-0.607
TCCATGATAAGCTTTGATGAGA,sensor-assay potency score (higher = more potent),[6],-1.51
TTGAACTTTTTAACACTTCACC,sensor-assay potency score (higher = more potent),[7],-1.27
TTGCACAGGTGGTAGAAGCTCA,sensor-assay potency score (higher = more potent),[6],-0.478
TCGCACATGACCTTCAGCCGTT,sensor-assay potency score (higher = more potent),[7],-0.42
AAATTTTACTACTTTAACCTGT,sensor-assay potency score (higher = more potent),[7],0.191
TTTACTACTTTAACCTGTGTGT,sensor-assay potency score (higher = more potent),[7],-0.00218
TTTCATATGAAATCACTTGGGT,sensor-assay potency score (higher = more potent),[8],0.204
TAGTGGTCAGTCTGCAGCGGGG,sensor-assay potency score (higher = more potent),[5],-1.67
TAGCGTAGCCCAGAGTTCCCTC,sensor-assay potency score (higher = more potent),[5],-0.633
TATGAATCCATGATAAGCTTTG,sensor-assay potency score (higher = more potent),[6],-0.839
TATTTGTATTAGTATGTCCTGA,sensor-assay potency score (higher = more potent),[7],-0.376
TTAACCTGTGTGTAACACCAGC,sensor-assay potency score (higher = more potent),[7],-0.559
